{"source": "PubChem BioAssay (NCATS)", "note": "The source made the active and inactive calls. Calls follow the shape of the dose curve; as a rule, active = well fitted curve in the direction sought with a large enough effect; inactive = no such curve, though single readings can be large or run the other way.", "data": [{"target": "Alpha-galactosidase A (Homo sapiens) (UniProt P06280)", "sequence (P06280 whole entry, looked up)": "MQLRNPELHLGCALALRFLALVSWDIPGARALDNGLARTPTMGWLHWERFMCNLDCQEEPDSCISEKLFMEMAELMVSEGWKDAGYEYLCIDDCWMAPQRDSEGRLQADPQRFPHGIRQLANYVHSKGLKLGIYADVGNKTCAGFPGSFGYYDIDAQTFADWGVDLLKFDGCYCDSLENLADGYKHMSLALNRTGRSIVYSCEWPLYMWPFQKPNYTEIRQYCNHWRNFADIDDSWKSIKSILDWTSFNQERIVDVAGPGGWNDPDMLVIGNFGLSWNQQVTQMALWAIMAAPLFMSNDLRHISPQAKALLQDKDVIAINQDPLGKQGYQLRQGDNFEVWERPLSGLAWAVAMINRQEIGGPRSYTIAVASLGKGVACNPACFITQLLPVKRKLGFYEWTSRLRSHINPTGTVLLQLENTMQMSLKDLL", "assay": "Counterscreen for Glucocerebrosidase Inhibitors: qHTS Assay for Human alpha-Galactosidase at pH 4.5 (AID 992)", "conditions": "purified enzyme, fluorogenic substrate; series mostly up to 76.9 µM", "text": "NIH Chemical Genomics Center [NCGC]\nNIH Molecular Libraries Screening Centers Network [MLSCN]\nPI Name: Zheng, Wei [NIH]\nAlpha-galactosidase is a homodimeric glycoprotein that hydrolyzes the terminal alpha-galactosyl moieties from glycolipids and glycoproteins. Deficiency of this enzyme results in Fabry Disease with progressive accumulation of globotriaosylceramide and other glycosphingolipids in vascular endothelial cells that causes renal failure, myocardial infarction and stroke, and premature death in patients. It has reported that the improper folding and trafficking of alpha-galactosidase resulted from the genetic mutations may account for a significant numbers of Fabry patients. […] We optimized this alpha-galactosidase assay in 1536-well plate format for identifying the novel small molecule inhibitors with the structures other than the sugar analogs in order to develop the new pharmacological chaperones.\nNCGC Assay Protocol Summary:\nThis is a fluorogenic enzyme assay with 4-Methylumbelliferyl alpha-D-galactopyranoside as the substrate and human […] as the enzyme preparation. Upon the hydrolysis of this fluorogenic substrate, the resulting product, […]. 4-Methyllumbelliferone, can be excited at 365 nm and emits at 440 nm which can be detected by a standard fluorescence plate reader. Data were normalized to the controls for basal activity (without enzyme) and 100% activity (with enzyme). In the AC50 values were determined from concentration-response data modeled with the standard Hill equation.\nAssay buffer: 50 mM citric acid, 0.005% Tween-20, pH 4.5. (pH 4.5 is an optimal condition for this enzyme assay)\n1536-well assay protocol for the human alpha-galactosidase:\n(1) Add 2 ul/well of enzyme (2 nM final)\n(2) Add 23 nL compounds in DMSO solution. The final titration was 0.7 nM to 77 uM.\n(3) Add 1 ul of substrate (80 uM final)\n(4) Incubate at room temperature for 20 min.\n(5) Add 2 ul stop solution (1M NaOH and 1M Glycine mixture, pH 10)\n(6) Detect the assay plate in a ViewLux plate reader (PerkinElmer) with Ex=365 nm and Em=440nm.\nKeywords: Alpha-galactosidase, Fabry Disease, pharmacological chaperone, chaperone therapy, high throughput screening, alpha-galactosidase inhibitor, MLSMR, MLSCN, NIH Roadmap, qHTS and NCGC", "values": [{"compound": "N=C1Sc2ccccc2C2=NCCCN12", "outcome": "inactive"}, {"compound": "CC(=O)NCCc1ccc(O)c(O)c1", "outcome": "inactive"}, {"compound": "COc1ccc2c(c1)c(CC(=O)O)c(C)n2Cc1ccc(F)cc1", "outcome": "inactive"}, {"compound": "CCSC(N)=Nc1ccc(C(F)(F)F)cc1", "outcome": "inactive"}, {"compound": "CCCNC[C@H](O)COc1ccccc1C(=O)CCc1ccccc1", "outcome": "inactive"}, {"compound": "Oc1ccc(/C=C\\c2cc(O)cc(O)c2)cc1", "outcome": "inactive"}, {"compound": "NCCCCNS(=O)(=O)c1cccc2c(Cl)cccc12", "outcome": "inactive"}, {"compound": "CN(CCOc1ccc(C[C@H](Nc2ccccc2C(=O)c2ccccc2)C(=O)O)cc1)c1ccccn1", "outcome": "inactive"}, {"compound": "NC(=NCCC[C@H](N)C(=O)O)NO", "outcome": "inactive"}, {"compound": "O=C(Cc1ccc(Cl)c(Cl)c1)OCCN1CCCC1", "outcome": "inactive"}, {"compound": "CC(C)CN(C)c1nc(N)c(C(=O)N=C(N)N)nc1Cl", "outcome": "inactive"}, {"compound": "NCCC(=O)NCCc1cnc[nH]1", "outcome": "inactive"}, {"compound": "CCn1c(=O)c2[nH]c(-c3ccccc3)nc2n(CC)c1=O", "outcome": "inactive"}, {"compound": "COC(=O)c1c(-c2cc(OC)c(OC)c(OC)c2)c2ccc(OCc3ccccn3)cc2c(=O)n1-c1ccc(N)cc1", "outcome": "inactive"}, {"compound": "N=C(N)SCCc1cccc(CCSC(=N)N)c1", "outcome": "inactive"}, {"compound": "CCCC(=O)NCCc1c2n(c3ccc(OC)cc13)Cc1ccccc1-2", "outcome": "inactive"}, {"compound": "OC[C@H]1O[C@@H](n2cnc3c(NCCc4ccccc4)ncnc32)[C@H](O)[C@H]1O", "outcome": "inactive"}, {"compound": "NCCNC(=O)c1ccc(Cl)cc1", "outcome": "inactive"}]}]}
